Test [1] can be described thus: NCI Yeast Anticancer Drug Screen. Data for the rad50 strain (AID 155).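 Also: 0% = growth of vehicle-only cultures of the same strain.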 Conditions: S. cerevisiae rad50 strain growth inhibition, hits give high values; at 50.0 µM unless noted. In outline: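 Genetically altered yeast (DNA repair pathway); compound treatment; growth inhibition vs vehicle ctrl.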
A short description of test [2]: NCI Yeast Anticancer Drug Screen. Data for the mec2-1 strain (AID 157). As to conditions: S. cerevisiae mec2-1 strain, hits give high values; at 50.0 µM unless noted. In outline:
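mec2-1 yeast strain, carrying an alteration in DNA damage repair or cell cycle control, was exposed to compounds; growth inhibition was measured relative to vehicle-treated controls.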

Test [3] in a line: NCI Yeast Anticancer Drug Screen. Data for the sgs1 mgt1 strain (AID 161).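 Also: 0% = growth of cultures given vehicle only.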 As to conditions: S. cerevisiae sgs1 mgt1 strain, hits give high values; at 50.0 µM unless noted. Put shortly:
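Compounds are added to genetically altered yeast, and growth is compared with cultures given vehicle alone to give percent inhibition.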

Test [4] in a line: NCI Yeast Anticancer Drug Screen. Data for the cln2 rad14 strain (AID 165).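 Also: 0% = growth equal to vehicle treated cultures.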 As to conditions: S. cerevisiae cln2 rad14 strain, hits give high values; at 50.0 µM unless noted. Put shortly: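 Yeast carrying cln2 and rad14 alterations (cell cycle control and DNA damage repair) were exposed to compounds. Growth inhibition was measured against vehicle-treated controls.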
Test [5] can be described thus: NCI Yeast Anticancer Drug Screen. Data for the bub3 strain (AID 167). As to conditions: S. cerevisiae bub3 mutant strain, hits give high values; at 50.0 µM unless noted. In outline: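 Yeast carrying a defined mutation is treated with each compound, and growth is compared with that of vehicle-exposed cells to give inhibition.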
Test [6] can be described thus: NCI Yeast Anticancer Drug Screen. Data for the mlh1 rad18 strain (AID 175). Conditions: S. cerevisiae mlh1 rad18 strain growth inhibition, hits give high values; at 50.0 µM unless noted. Put shortly:
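Growth inhibition of the yeast strain was measured after compound exposure and expressed relative to vehicle-treated controls. The strain carries defined defects in DNA damage repair.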

SMILES strings stand for the structures. The panel holds about 79,000 compounds, 15% with a hit somewhere; the sample as a whole holds those more often. Values without a mark were called inactive. Activity calls are given as the source filed them. Rule as the data show it: active = growth inhibition above about 70%; inactive = the rest.

For the molecule `CCN(CC)CC(C)O` (stereo not given), the growth inhibition was 39.7% in test [1]; 13.2% in test [2]; 21% in test [3]; -26.9% in test [4]; -9.45% in test [5]; 30.6% in test [6].
Regarding `CCc1ccc2nccc(NCCCN(C)C)c2c1[N+](=O)[O-]`, the growth inhibition in test [1] is 3.55%; in test [2], -13.4%; in test [3] it was 6.7%; in test [4] it was 15.2%; in test [5], -17.7%; in test [6] it was 13.5%.
Take `COc1ccc(/C(Cc2ccccc2)=N/Nc2ccc([N+](=O)[O-])c([N+](=O)[O-])c2)cc1`: the growth inhibition in test [1] is 48.1%; in test [2], -8.15%; in test [3], 23.5%; in test [4], 6.35%; in test [5], 9.7%; in test [6], 20.1%.
As to `OC1CC2CCCCC2CC1(O)c1ccc(OCc2ccccc2)c(OCc2ccccc2)c1` (stereo not given), the growth inhibition in test [1] is 16.6%; in test [2], -9.55%; in test [3] it was -19%; in test [4], 14.8%; in test [5], 3.4%; in test [6] it was -5.2%.
With `CCc1ccc(NS(=O)(=O)c2ccc(OC)cc2)cc1`, the growth inhibition in test [1] is 37.9%; in test [2] it was 63.5%; in test [3], 80.2% (active); in test [4], 25.9%; in test [5], 43.4%; in test [6], 75.7% (active).

Source of the values: PubChem BioAssay (NCI).
